Mtb hypoxia rep: inhibitors of hypoxia-regulated fluorescent reporter in Mycobacterium tuberculosis | 300,000 tested, 0.1% active | AID 1159583 | fluorescence inhibition, % (test concentration not listed) | M. tuberculosis hypoxia-regulated fluorescent reporter, fluorescence; in the data active = fluorescence inhibition mostly above about 23%, no sharp cut-off; inactive = mostly below about 17%
BioA inh: blocks M. tuberculosis BioA enzyme activity; purified M. tuberculosis BioA enzyme, plate reader; inhibition, % at 9.99 µM; 360,000 tested, 0.096% active; in the data active = inhibition above about 40%
ugtP null kill: growth inhibition of S. aureus ugtP deletion strain. S. aureus RN4220 ugtP deletion, OD600 growth, 16 h. growth inhibition, % (no concentration beside the values). 330,000 tested, 0.54% active. AID 1259309; in the data active = growth inhibition above about 68%;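 also: plate controls were untreated wells for no effect and antibiotic for full effect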
TcdB inh: TcdB glycohydrolase inhibition; P18177; 350,000 tested, 0.24% active; inhibition, % at 9.99 µM; TcdB glycohydrolase enzymatic assay, plate reader; in the data active = inhibition above about 10%
Y pestis TopoI: blocks Yersinia pestis topoisomerase I activity; activity, % at 10 µM; 360,000 tested, 0.064% active; Y. pestis Topo-I cleavage product accumulation, plate reader; AID 504884; in the data active = activity above about 50%, passing the limit was not always enough
Sa RN4220 lethal: S. aureus RN4220 growth inhibition. OD600, 16 h. 330,000 tested, 0.33% active. AID 1259311. inhibition, % (concentration not given with the values); in the data active = inhibition above about 85%;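 also: plate controls were untreated cells for no effect and reference antibiotic for full effect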
* = called active by the depositor; i = inactive; · = not tested or not shown. The list is not random: actives were taken first. Their share in the collection is about 0.75%.

SMILES | Mtb hypoxia rep | BioA inh | ugtP null kill | TcdB inh | Y pestis TopoI | Sa RN4220 lethal
COc1ccc(CNC(=O)CC(C)=NNC(=O)c2ccccc2OC)cc1 | 4 | · | 10 | · | · | 2
CCC(=O)N1CC[C@H]2[C@@H]1c1cc(-c3ccc(OC)cc3)ccc1N(C)[C@H]2CO | · | · | · | -1 | · | ·
CC1CC=CC2C1C(=O)N(Cc1ccccc1)C2c1ccc2ccccc2c1Br (centres undefined) | -7 | · | 97* | · | · | 88*
O=C(Nc1ccccc1Cl)ON=C1c2ccccc2-c2ccccc21 | -3 | · | 95* | · | 5 | -4
CCOC(=O)C1=C(c2ccccc2)NC(N)=NC1c1ccc(OCc2ccc(Cl)cc2)c(OC)c1 (centres undefined) | 17 | · | 71 | 1 | 6 | 99*
COc1ccc(OC)c(C=NNC(=O)CSc2nnc(C)n2-c2ccccc2)c1 | · | · | 5 | · | · | 6
COc1ccccc1CN1C(CC(C)=O)c2cc(C(F)(F)F)ccc2S1(=O)=O (centres undefined) | 23 | · | 1 | · | · | 11
CCOc1ccc2nc(SCC(=O)N3CCCc4ccccc43)sc2c1 | 5 | 0 | 85* | · | 47 | 5
O=C(/C=C(\c1ccc(Cl)cc1)n1cncn1)c1ccc(Cl)cc1 | 36* | 1 | 2 | 1 | 0 | -2
CC(CN1CCCC1CN1C(N)=NCC1Cc1ccccc1)N1CC(Cc2ccccc2)N(CCCC2CCCC2)C1=N (centres undefined) | · | · | 100* | · | · | 101*
O=C(NN=Cc1ccccn1)c1cccc([N+](=O)[O-])c1 | 1 | · | -1 | · | · | 1
Cc1ccc(S(=O)(=O)N2CCN(C(=O)c3cc(S(=O)(=O)N4CCOCC4)c(Cl)cc3Cl)CC2)cc1 | 28* | 0 | 3 | 2 | 17 | 5
COc1ccc(C(=O)NN=C(C)c2cccc(NC(=O)c3ccncc3)c2)cc1OC | 1 | · | 9 | · | · | 0
CC(=O)N(C)C[C@@H]1OCc2ccccc2-c2c(n(C)c3ccccc23)C(=O)N([C@H](C)CO)C[C@@H]1C | · | 0 | · | 1 | · | ·
O=C(NCCc1ccccc1)c1ccnc(C=NO)c1 | -6 | · | -1 | · | · | -3
CCOc1ccccc1-c1cc(C(=O)NN=Cc2ccc(O)c(OC)c2)c2ccccc2n1 | 8 | · | -1 | · | · | 1
CCC(=O)N1CC[C@@H]2[C@H]1c1cc(-c3ccc(OC)cc3)ccc1N(C)[C@H]2CO | · | · | · | 11* | · | ·
CC(C)CC(=O)N1CCN(Cc2ccc(Br)cc2)CC1 | 3 | -1 | 13 | 11* | 7 | 3
CC(C)(C)n1[nH]c2c3c(ccc2c1=O)C(=O)c1ccccc1C3=O | 9 | · | 61 | · | -4 | 75
CCc1ccccc1NC(=O)C1CCCN1S(=O)(=O)c1ccc(-c2ccc(=O)[nH]n2)s1 (centres undefined) | 0 | -2 | 88* | 0 | 6 | 96*
CC1(C(=O)N2CC3(CC(c4cccc([N+](=O)[O-])c4)=NO3)CC2C(=O)NCC(N)=O)CC1 (centres undefined) | 0 | · | 2 | · | · | 5
CC1CC(=NNC(=S)NC(C)C)CC(C)(C)C1 (centres undefined) | · | · | 15 | · | · | 3
O=C(COc1ccc2cc(Br)ccc2c1Br)N1CCOCC1 | -11 | 1 | -15 | -1 | 53* | 0
O=c1c2cc(Br)ccc2nc(-c2ccc(Cl)cc2)n1O | 2 | -2 | 99* | -1 | 8 | 99*
Cc1ccc(C(=O)ONc2ccc(N=O)cc2)cc1 | · | -1 | 100* | · | -8 | 1
SMILES | Mtb hypoxia rep | BioA inh | ugtP null kill | TcdB inh | Y pestis TopoI | Sa RN4220 lethal
CC1(C)CC(=O)C=C(Nc2ccc(O)cc2)C1 | · | 1 | · | 25* | -1 | ·
COC(=O)C1=C(c2ccc(OC)c(OC)c2)CC2CCC1N2C(=O)N1CCCC1 (centres undefined) | 7 | · | -1 | · | · | 2
CC1CN(C(C)CO)C(=O)c2cccc(NC(=O)c3ccncc3)c2OC1CN(C)Cc1ccc(Cl)c(Cl)c1 (centres undefined) | -1 | · | 8 | · | · | 8
Cc1ccc(C(=O)CC(=O)c2cc(Cl)ccc2O)cc1 | -1 | -1 | 99* | · | -2 | 100*
CCc1ccc(NC(=O)CSc2nc(=O)n(CCCN3CCOCC3)c3c2CCCC3)cc1 | 5 | 3 | 9 | 0 | 23 | 4
N#CC(c1cccc(Cl)c1)c1ccc2c(C(F)(F)F)cc(C(F)(F)F)nc2n1 (centres undefined) | · | · | 97* | · | -3 | 97*
O=C(CSc1nc2ccccc2nc1N1CCOCC1)N1CCN(c2ccccc2)CC1 | 17* | 0 | -4 | 2 | 48 | 15
Cc1cc(=O)oc2c(N)c(O)ccc12 | · | 0 | -8 | 12* | 3 | 7
CN1c2ccc(-c3ccccc3)cc2[C@@H]2[C@@H](CCN2C(=O)Cc2cccnc2)[C@H]1CO | · | · | · | -1 | · | ·

Screening data deposited in PubChem BioAssay by several laboratories.
